Article PMC11006913
Changes are numbered by the printed parent chain.

Assays:
Assay in all cases: PBM; 200 nM protein, PBS
Conditions in all cases: dsDNA, one strand shown
HOXB9 [1] = target: HOXB9 (Homo sapiens, UniProt P17482 171-250, T197M)
HOXC9 [2] = target: HOXC9 (Homo sapiens, UniProt P31274 178-260, K195R)
VENTX [3] = target: T1, VENTX (Homo sapiens, UniProt O95231 78-163)
T1 sequence: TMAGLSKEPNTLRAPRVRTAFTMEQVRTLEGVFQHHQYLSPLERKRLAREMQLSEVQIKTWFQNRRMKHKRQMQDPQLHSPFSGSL

PAX4 [4] = target: T2, PAX4 (Homo sapiens, UniProt O43316 9-242, R200K)
T2 sequence: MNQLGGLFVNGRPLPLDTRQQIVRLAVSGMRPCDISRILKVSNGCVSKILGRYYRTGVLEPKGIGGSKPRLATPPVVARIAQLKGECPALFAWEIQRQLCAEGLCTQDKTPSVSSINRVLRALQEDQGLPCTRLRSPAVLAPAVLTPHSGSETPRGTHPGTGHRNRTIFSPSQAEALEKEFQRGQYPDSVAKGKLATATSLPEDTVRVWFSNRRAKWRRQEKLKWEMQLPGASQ

VENTX [5] = target: T3, VENTX (Homo sapiens, UniProt O95231 78-163, Y115F)
T3 sequence: T1 sequence with Y38F

PAX4 [6] = target: T4, PAX4 (Homo sapiens, UniProt O43316 9-242)
T4 sequence: T2 sequence with K192R

HOXB9 [7] = target: HOXB9 (Homo sapiens, UniProt P17482 171-250)
PAX4 [8] = target: T5, PAX4 (Homo sapiens, UniProt O43316 9-242, R200Q)
T5 sequence: T2 sequence with K192Q

HOXC9 [9] = target: HOXC9 (Homo sapiens, UniProt P31274 178-260, R193K)
HOXA2 [10] = target: HOXA2 (Homo sapiens, UniProt O43364 129-215, R185K)
PAX4 [11] = target: T6, PAX4 (Homo sapiens, UniProt O43316 9-242, F177V)
T6 sequence: T2 sequence with F169V, K192R

HOXC10 = HOXC10 (Homo sapiens, UniProt Q9NYD6 254-340, K271E)
PAX4 [12] = target: T7, PAX4 (Homo sapiens, UniProt O43316 9-242, F177Y)
T7 sequence: T2 sequence with F169Y, K192R

HOXB9 [13] = target: HOXB9 (Homo sapiens, UniProt P17482 171-250, R186Q)
HOXC9 [14] = target: HOXC9 (Homo sapiens, UniProt P31274 178-260, R222W)
PAX4 [15] = target: T8, PAX4 (Homo sapiens, UniProt O43316 9-242, R227W)
T8 sequence: T2 sequence with K192R, R219W

HOXA2 [16] = target: HOXA2 (Homo sapiens, UniProt O43364 129-215, Y150S)
HOXA2 [17] = target: HOXA2 (Homo sapiens, UniProt O43364 129-215)
NKX2-5 [18] = target: NKX2-5 (Homo sapiens, UniProt P52952 125-210, R139K)
NKX2-5 [19] = target: NKX2-5 (Homo sapiens, UniProt P52952 125-210)
Sequence of NKX2-5 (Homo sapiens, UniProt P52952 125-210) (P52952 125-210): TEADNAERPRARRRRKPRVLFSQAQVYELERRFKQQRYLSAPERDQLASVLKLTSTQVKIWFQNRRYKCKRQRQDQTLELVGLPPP

Sequence of HOXB9 (Homo sapiens, UniProt P17482 171-250) (P17482 171-250): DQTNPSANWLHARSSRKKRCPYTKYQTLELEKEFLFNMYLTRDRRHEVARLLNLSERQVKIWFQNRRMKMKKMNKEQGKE
Sequence of HOXC9 (Homo sapiens, UniProt P31274 178-260, R193K) (P31274 178-260 R193K): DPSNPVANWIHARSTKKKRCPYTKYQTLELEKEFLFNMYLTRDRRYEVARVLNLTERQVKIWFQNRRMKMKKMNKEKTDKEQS
Sequence of HOXC9 (Homo sapiens, UniProt P31274 178-260, K195R) (P31274 178-260 K195R): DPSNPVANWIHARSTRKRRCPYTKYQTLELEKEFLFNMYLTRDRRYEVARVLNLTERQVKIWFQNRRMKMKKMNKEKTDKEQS
Sequence of HOXA2 (Homo sapiens, UniProt O43364 129-215, R185K) (O43364 129-215 R185K): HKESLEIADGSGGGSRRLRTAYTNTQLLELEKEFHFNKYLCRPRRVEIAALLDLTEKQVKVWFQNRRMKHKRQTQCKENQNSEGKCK
Sequence of HOXA2 (Homo sapiens, UniProt O43364 129-215) (O43364 129-215): as the sequence (O43364 129-215 R185K) above, with K57R counted along it
Sequence of HOXC10 (Q9NYD6 254-340 K271E): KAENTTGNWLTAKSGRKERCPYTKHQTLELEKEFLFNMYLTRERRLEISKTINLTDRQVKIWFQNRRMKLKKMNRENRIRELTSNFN
Sequence of HOXA2 (Homo sapiens, UniProt O43364 129-215, Y150S) (O43364 129-215 Y150S): as the sequence (O43364 129-215 R185K) above, with Y22S, K57R counted along it
Sequence of HOXB9 (Homo sapiens, UniProt P17482 171-250, T197M) (P17482 171-250 T197M): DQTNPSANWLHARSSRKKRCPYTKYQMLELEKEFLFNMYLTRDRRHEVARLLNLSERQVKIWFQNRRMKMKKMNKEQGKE
Sequence of HOXC9 (Homo sapiens, UniProt P31274 178-260, R222W) (P31274 178-260 R222W): as the sequence (P31274 178-260 R193K) above, with K16R, R45W counted along it
Sequence of HOXB9 (Homo sapiens, UniProt P17482 171-250, R186Q) (P17482 171-250 R186Q): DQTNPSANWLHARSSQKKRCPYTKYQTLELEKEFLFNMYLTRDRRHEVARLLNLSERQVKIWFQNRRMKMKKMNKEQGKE
Sequence of NKX2-5 (Homo sapiens, UniProt P52952 125-210, R139K) (P52952 125-210 R139K): as the sequence (P52952 125-210) above, with R15K counted along it

Sequence	binding signal (HOXB9 [1])	binding signal (HOXC9 [2])	binding signal (VENTX [3])	binding signal (PAX4 [4])	binding signal (VENTX [5])	binding signal (PAX4 [6])	binding signal (HOXB9 [7])	binding signal (PAX4 [8])	binding signal (HOXC9 [9])	binding signal (HOXA2 [10])	binding signal (PAX4 [11])	binding signal (HOXC10)	binding signal (PAX4 [12])	binding signal (HOXB9 [13])	binding signal (HOXC9 [14])	binding signal (PAX4 [15])	binding signal (HOXA2 [16])	binding signal (HOXA2 [17])	binding signal (NKX2-5 [18])	binding signal (NKX2-5 [19])
AATTAATA	10.3 upbm affinity estimate (log intensity, higher = more binding, comparable within an allelic series)	12.8 upbm affinity estimate (log intensity, higher = more binding, comparable within an allelic series)	12.3 upbm affinity estimate (log intensity, higher = more binding, comparable within an allelic series)	12 upbm affinity estimate (log intensity, higher = more binding, comparable within an allelic series)	11.6 upbm affinity estimate (log intensity, higher = more binding, comparable within an allelic series)	12.5 upbm affinity estimate (log intensity, higher = more binding, comparable within an allelic series)	12 upbm affinity estimate (log intensity, higher = more binding, comparable within an allelic series)	12.3 upbm affinity estimate (log intensity, higher = more binding, comparable within an allelic series)	12.7 upbm affinity estimate (log intensity, higher = more binding, comparable within an allelic series)	13.1 upbm affinity estimate (log intensity, higher = more binding, comparable within an allelic series)	10.8 upbm affinity estimate (log intensity, higher = more binding, comparable within an allelic series)	12 upbm affinity estimate (log intensity, higher = more binding, comparable within an allelic series)	11.2 upbm affinity estimate (log intensity, higher = more binding, comparable within an allelic series)	11.8 upbm affinity estimate (log intensity, higher = more binding, comparable within an allelic series)	11.3 upbm affinity estimate (log intensity, higher = more binding, comparable within an allelic series)	11.2 upbm affinity estimate (log intensity, higher = more binding, comparable within an allelic series)	11.1 upbm affinity estimate (log intensity, higher = more binding, comparable within an allelic series)	12.1 upbm affinity estimate (log intensity, higher = more binding, comparable within an allelic series)		
CCAACGCA																			8.88 upbm affinity estimate (log intensity, higher = more binding, comparable within an allelic series)	8.96 upbm affinity estimate (log intensity, higher = more binding, comparable within an allelic series)
CCGCACGG																			8.63 upbm affinity estimate (log intensity, higher = more binding, comparable within an allelic series)	8.62 upbm affinity estimate (log intensity, higher = more binding, comparable within an allelic series)
TAATTATA	10.3 upbm affinity estimate (log intensity, higher = more binding, comparable within an allelic series)	12.8 upbm affinity estimate (log intensity, higher = more binding, comparable within an allelic series)	12.4 upbm affinity estimate (log intensity, higher = more binding, comparable within an allelic series)	11.7 upbm affinity estimate (log intensity, higher = more binding, comparable within an allelic series)	11.8 upbm affinity estimate (log intensity, higher = more binding, comparable within an allelic series)	12.2 upbm affinity estimate (log intensity, higher = more binding, comparable within an allelic series)	11.9 upbm affinity estimate (log intensity, higher = more binding, comparable within an allelic series)	12.1 upbm affinity estimate (log intensity, higher = more binding, comparable within an allelic series)	12.7 upbm affinity estimate (log intensity, higher = more binding, comparable within an allelic series)	13.7 upbm affinity estimate (log intensity, higher = more binding, comparable within an allelic series)	10.7 upbm affinity estimate (log intensity, higher = more binding, comparable within an allelic series)	12.2 upbm affinity estimate (log intensity, higher = more binding, comparable within an allelic series)	11 upbm affinity estimate (log intensity, higher = more binding, comparable within an allelic series)	11.6 upbm affinity estimate (log intensity, higher = more binding, comparable within an allelic series)	11.2 upbm affinity estimate (log intensity, higher = more binding, comparable within an allelic series)	11.1 upbm affinity estimate (log intensity, higher = more binding, comparable within an allelic series)	11.1 upbm affinity estimate (log intensity, higher = more binding, comparable within an allelic series)	13 upbm affinity estimate (log intensity, higher = more binding, comparable within an allelic series)		
AATTAATT	10.3 upbm affinity estimate (log intensity, higher = more binding, comparable within an allelic series)	12.9 upbm affinity estimate (log intensity, higher = more binding, comparable within an allelic series)	12.5 upbm affinity estimate (log intensity, higher = more binding, comparable within an allelic series)	12.1 upbm affinity estimate (log intensity, higher = more binding, comparable within an allelic series)	11.8 upbm affinity estimate (log intensity, higher = more binding, comparable within an allelic series)	12.7 upbm affinity estimate (log intensity, higher = more binding, comparable within an allelic series)	12.2 upbm affinity estimate (log intensity, higher = more binding, comparable within an allelic series)	12.8 upbm affinity estimate (log intensity, higher = more binding, comparable within an allelic series)	12.8 upbm affinity estimate (log intensity, higher = more binding, comparable within an allelic series)	13.5 upbm affinity estimate (log intensity, higher = more binding, comparable within an allelic series)	10.9 upbm affinity estimate (log intensity, higher = more binding, comparable within an allelic series)	12.2 upbm affinity estimate (log intensity, higher = more binding, comparable within an allelic series)	11.6 upbm affinity estimate (log intensity, higher = more binding, comparable within an allelic series)	11.9 upbm affinity estimate (log intensity, higher = more binding, comparable within an allelic series)	11.2 upbm affinity estimate (log intensity, higher = more binding, comparable within an allelic series)	11.3 upbm affinity estimate (log intensity, higher = more binding, comparable within an allelic series)	11 upbm affinity estimate (log intensity, higher = more binding, comparable within an allelic series)	12.8 upbm affinity estimate (log intensity, higher = more binding, comparable within an allelic series)		
CTAATTAA	10.2 upbm affinity estimate (log intensity, higher = more binding, comparable within an allelic series)	12.7 upbm affinity estimate (log intensity, higher = more binding, comparable within an allelic series)	13.1 upbm affinity estimate (log intensity, higher = more binding, comparable within an allelic series)	12.3 upbm affinity estimate (log intensity, higher = more binding, comparable within an allelic series)	12.4 upbm affinity estimate (log intensity, higher = more binding, comparable within an allelic series)	12.9 upbm affinity estimate (log intensity, higher = more binding, comparable within an allelic series)	11.8 upbm affinity estimate (log intensity, higher = more binding, comparable within an allelic series)	12.9 upbm affinity estimate (log intensity, higher = more binding, comparable within an allelic series)	12.6 upbm affinity estimate (log intensity, higher = more binding, comparable within an allelic series)	13.8 upbm affinity estimate (log intensity, higher = more binding, comparable within an allelic series)	11.2 upbm affinity estimate (log intensity, higher = more binding, comparable within an allelic series)	12.3 upbm affinity estimate (log intensity, higher = more binding, comparable within an allelic series)	11.7 upbm affinity estimate (log intensity, higher = more binding, comparable within an allelic series)	11.6 upbm affinity estimate (log intensity, higher = more binding, comparable within an allelic series)	11.2 upbm affinity estimate (log intensity, higher = more binding, comparable within an allelic series)	11.5 upbm affinity estimate (log intensity, higher = more binding, comparable within an allelic series)	11 upbm affinity estimate (log intensity, higher = more binding, comparable within an allelic series)	13 upbm affinity estimate (log intensity, higher = more binding, comparable within an allelic series)		
